The target in the assay is AT4G31550 (Arabidopsis thaliana, UniProt Q9SV15 228-325). Put plainly: DPI-ELISA; DPI-ELISA, streptavidin 384-well plate, 1-2 pmol biotinylated dsDNA per well, crude native E. coli extract, anti-His detection; buffer as in Brand et al. [46],; high values mean tight binding. Conditions: tags: C-terminal His (pET-DEST42); label: 5' biotin on forward strand; dsDNA, one strand shown. Background: An ELISA detects its analyte on a solid surface through an enzyme-linked reagent.
Chain of AT4G31550 (Q9SV15 228-325): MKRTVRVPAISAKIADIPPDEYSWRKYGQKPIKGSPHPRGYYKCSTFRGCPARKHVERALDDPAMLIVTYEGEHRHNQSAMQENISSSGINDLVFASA
Turning to AAAAAATCTTCACCTCACTTCGGTTTAAAA, the binding signal stood at 0.67 ± 0.0566 absorbance.

With AAAAAATCGCACTGCCGCCGATGGCTAAAA, the binding signal came to 0.625 ± 0.134 absorbance. The same measure for AAAAAAACGGTGTCATAGTATTAGTGAAAA: 0.585 ± 0.134 absorbance; for AAAAAACCCTACATCGCATATAAGAGAAAA: 0.675 ± 0.0212 absorbance.

Regarding AAAAAATTGGTTCTCATTTCTACTTCAAAA, the binding signal came to 0.57 ± 0.127 absorbance.

In turn, AAAAAAGGTTTAGCCCATGCCTGTGCAAAA came in with a binding signal of 0.645 ± 0.12 absorbance. Under AAAAAATTGCACCTGATACTAGGGTTAAAA stands 0.655 ± 0.148 absorbance; under AAAAAACTAACCGTCGCAGGCGTGTGAAAA, 0.715 ± 0.134 absorbance.

Consider AAAAAACAGGCCGATTCCGATCCCGGAAAA, for which the binding signal is 0.535 ± 0.0919 absorbance. Consider AAAAAAGTCTCACCTTTAGTCTTAATAAAA, for which the binding signal turned out to be 0.64 ± 0.0283 absorbance. In the case of AAAAAATAAGTAACCGAACGAAACTCAAAA, the binding signal turned out to be 0.75 ± 0.269 absorbance. Under AAAAAAAGTTCCAGGTCCGATGCTCAAAAA stands 0.805 ± 0.318 absorbance; under AAAAAACGCATCATAGCTACGCCCCAAAAA, 0.62 ± 0.0849 absorbance; under AAAAAATTCTAGCTTTTAACTTTAGCAAAA, 0.6 ± 0.141 absorbance.

Values taken from PMC3795721, “Screening for Protein-DNA Interactions by Automatable DNA-Protein Interaction ELISA”.
